Screens deposited in PubChem by National Center for Advancing Translational Sciences (NCATS).
This is a sample that favours compounds with a hit; in the whole collection about 7.9% have one here.
LASV entry inh = blocks Lassa virus binding to or entry into cells; Lassa virus pseudotype entry inhibition, cell reporter; Potency, µM (titrated, usually from 37.9 µM), most hits filed as inhibitors; 1.2% of 300,000 active; AID 540256; calls by dose curve; tested in HEK293 cells; note: nearly all actives have a fitted effect of over 50% in size
MARV entry inh = inhibitors of Marburg virus binding or cell entry; Potency, µM (highest dose often 37.8 µM), actives largely listed as inhibitors; 1.8% of 300,000 active; Marburg virus pseudotyped entry inhibition, cell reporter; AID 540276; calls by dose curve; tested in HEK293 cells
HCMV antiviral = human cytomegalovirus inhibition. HFF cells, HCMV-luciferase reporter, 72 h; active compounds read low. activity change, negative = inhibition, % at 57.5 µM. 4.5% of 410,000 active; in the data active = activity change below about -60%; inconclusive = no clear call, values can overlap the other calls; inactive = above about -39%
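Screen run at 2 compound doses on HFFs infected with reporter HCMV, MOI 1 PFU/cell. Luciferase activity from cell lysates at 72 h post infection gave inhibition relative to buffer-only and Salinomycin wells.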
HCV inh = blocks hepatitis C virus; Huh7.5.1 HCVcc-Cre infection, luciferase reporter, 44 h; Potency, µM (series often up to 41.8 µM), actives largely listed as inhibitors; 3.4% of 340,000 active; AID 651820; active = well fitted inhibition curve with a large enough effect; inconclusive = small, poorly fitted or top-dose-only effect, or another doubt; inactive = no such curve, though single readings can be large or run the other way
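Cells seeded at 1,000/well and cultured 4 h, then compounds added followed by HCVcc-Cre virus (~0.5 moi). After 44 h further culture, luciferase substrate was added, plates held 15 min at room temperature, and luminescence read for 15 sec.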
FMDV inh = foot and mouth disease virus antiviral activity; FMDV antiviral cell-based qHTS; Potency, µM (top dose mostly 57.9 µM), actives largely listed as inhibitors; 1.2% of 410,000 active; calls by dose curve; tested in HEK293T cells; note: read-out not given here; nearly all actives have a fitted effect of over 45% in size
Large screens that a line does not name were inactive; ! = not confirmed by another sample.

CC1CN(C(=O)c2cccc(COc3ccccc3Cl)c2)CC(C)O1 (stereo not given)	MARV entry inh inconclusive
C=C[C@H](Cc1ccccc1)N(Cc1ccccc1)S(=O)(=O)N(Cc1ccccc1)[C@H](C=C)Cc1ccccc1	HCMV antiviral -86, FMDV inh inconclusive (no result: LASV entry inh, MARV entry inh)
CC1CN(C(=O)c2cc(S(=O)(=O)N(C)c3ccc(F)cc3)ccc2Cl)CC(C)O1 (stereo not given)	LASV entry inh inconclusive, MARV entry inh inconclusive, HCV inh 10µM
O=C(CSc1nc2ccccc2c(=O)n1-c1ccccc1)N/N=C/C=C/c1ccccc1[N+](=O)[O-]	HCV inh inconclusive (no result: LASV entry inh, MARV entry inh)
COc1ccc(NC(=O)Cn2c(SCc3c(F)cccc3Cl)nc3ccncc32)cc1OC	LASV entry inh inconclusive (no result: HCV inh)
O=C(N/N=C/c1ccc(OC(=O)c2ccccc2)cc1)c1ccc(CN2CCOCC2)cc1	MARV entry inh inconclusive, FMDV inh inconclusive
O=S1(=O)CC(N2CCN(CC3CC3)CC2)CN1C1CCCCC1 (stereo not given)	none (no result: LASV entry inh, MARV entry inh, HCV inh)
COC(=O)N1CCCc2cc(S(=O)(=O)NCc3ccccc3)ccc21	none (no result: HCV inh)
COc1ccc(/C=C2\SC(=S)N(CCC(=O)NC3C=CS(=O)(=O)C3)C2=O)cc1 (stereo not given)	HCMV antiviral -79.7, HCV inh inconclusive (no result: LASV entry inh, MARV entry inh)
CCOC(=O)c1cnc2ccc(OC)cc2c1NCCc1ccc(OC)c(OC)c1	LASV entry inh inconclusive, MARV entry inh inconclusive, HCMV antiviral inconclusive, HCV inh 5µM, FMDV inh 18µM!
CCOc1cc(C(=O)Nc2ccc3c(c2)OCO3)ccc1OCCOc1ccccc1Cl	LASV entry inh inconclusive
Cc1ccc(CSc2nnc(SCC(=O)N/N=C/C=C/c3ccco3)s2)cc1	LASV entry inh inconclusive, MARV entry inh inconclusive, HCMV antiviral -61.2
COCCN(CC(=O)Nc1cccc(C)c1C)C(=O)Cc1ccsc1	HCMV antiviral inconclusive (no result: LASV entry inh, MARV entry inh)
Cc1[nH]c2ccccc2c1/C=C(\C#N)C(=O)NCc1ccccc1	LASV entry inh inconclusive, HCV inh inconclusive
O=C(c1cccc(Cl)c1)N1CCCC(c2ccc(Cl)cc2)=N1	LASV entry inh inconclusive, HCV inh 7.9µM (no result: FMDV inh)
NC(=O)CSc1nnnn1-c1cccc(Cl)c1	none
CCC1CN(CC(=O)NC(C)c2cn(C)nc2C)Cc2cc(OC)ccc2O1 (stereo not given)	none (no result: LASV entry inh, MARV entry inh, HCMV antiviral, HCV inh)
COc1ccc(CNCc2c(C(=O)O)n(Cc3ccc(F)cc3)c3cc(C)ccc23)cc1OC	LASV entry inh inconclusive, HCMV antiviral -67.6 (no result: MARV entry inh, HCV inh)
COc1ccc(N(C(=O)/C=C\C(=O)Nc2ccc(Cl)cc2)C(C(=O)NCc2ccco2)c2ccc(C)cc2)cc1 (stereo not given)	LASV entry inh inconclusive (no result: MARV entry inh, HCV inh)
CC(C)CN(CCCNC(=O)c1cc(=O)[nH]c2ccc(S(=O)(=O)N3CCCC3)cc12)CC(C)C	HCMV antiviral -68 (no result: MARV entry inh, HCV inh)
O=C(NCCO)C(=O)Nc1cc2c3c(c1)CC(=O)N3CCC2	HCMV antiviral active (no result: LASV entry inh, MARV entry inh)
Cn1nc(C(=O)NCCc2ccc(Cl)cc2)c2c1-c1ccccc1S(=O)(=O)C2	HCMV antiviral inconclusive, HCV inh inconclusive (no result: LASV entry inh, MARV entry inh)
CCCN(CCC)C(=O)CSc1nc2ccccc2c(=O)n1Cc1ccco1	none (no result: MARV entry inh, HCV inh)
Cc1ccc(C(CNS(=O)(=O)c2ccccc2)N2CCN(C)CC2)cc1 (stereo not given)	none
CN(C(=O)c1cccc(NC(=O)Cc2ccc(NC(=O)C3CCCN(C(=O)CCc4ccccc4)C3)cc2)c1)C1CCCCC1 (stereo not given)	HCMV antiviral -75, HCV inh 3.2µM, FMDV inh 14µM (no result: LASV entry inh, MARV entry inh)
CCc1cccc(NC(=O)Cn2c(=O)n(CCCCCC(=O)NCc3ccc(F)cc3)c(=O)c3sccc32)c1	MARV entry inh inconclusive, FMDV inh inconclusive (no result: HCV inh)
COc1cc(/C=N/Nc2nc(Nc3ccccc3)nc(N3CCOCC3)n2)ccc1OC(=O)c1ccco1	LASV entry inh inconclusive, MARV entry inh 2.1µM, HCV inh inconclusive
O=C1C2C(c3ccccc3)C=CC(c3ccccc3)C2C(=O)N1CCCO (stereo not given)	FMDV inh 31.6µM
O=C(NC1CCCC1)C(c1ccc(F)cc1)N(Cc1ccccc1Cl)C(=O)CCl (stereo not given)	MARV entry inh inconclusive, HCV inh inconclusive, FMDV inh 28µM
Cc1ccc(NC(=O)NNC(=O)C2CC(c3cccs3)=NO2)cc1 (stereo not given)	none
Cc1ccc(CNC(=O)CC2Oc3ccccc3NC2=O)cc1 (stereo not given)	none (no result: LASV entry inh, HCV inh)
COC(=O)c1nnn(-c2ccc(F)c(Cl)c2)c1C(=O)OC	none
O=C(Nc1cc(C(=O)Nc2ccc(S(=O)(=O)O)cc2S(=O)(=O)O)cc(C(=O)Nc2ccc(S(=O)(=O)O)cc2S(=O)(=O)O)c1)Nc1cc(C(=O)Nc2ccc(S(=O)(=O)O)cc2S(=O)(=O)O)cc(C(=O)Nc2ccc(S(=O)(=O)O)cc2S(=O)(=O)O)c1	MARV entry inh 12.6µM (no result: LASV entry inh, HCMV antiviral, HCV inh)
Cc1cc(/C=N/NC(=O)c2c(Br)cnn2C)c(C)n1-c1cccc(Br)c1	LASV entry inh inconclusive, MARV entry inh inconclusive, HCMV antiviral -65, FMDV inh inconclusive
COc1ccccc1C1CCN(Cc2cccc3ccccc23)CC1	MARV entry inh inconclusive, HCV inh 7.94µM, FMDV inh inconclusive
CCCCc1nc2c(c3c1C[C@H](C)OC3)CN(S(=O)(=O)c1ccc(C)cc1)CC2	LASV entry inh inconclusive (no result: HCMV antiviral, HCV inh, FMDV inh)
O=C(NC1CCCCC1)Oc1cc2oc(=O)sc2cc1Cl	FMDV inh 25µM
COc1ccc(NC(=S)NCCc2ccc(F)cc2)c(OC)c1	none
CC(C)NC(=S)N/N=C/c1ccc2c(c1)OCCO2	MARV entry inh inconclusive, HCMV antiviral -67
CC1(C)Cc2ccccc2-c2nnc(SCC(=O)N3CCN(c4ccccc4)CC3)n21	LASV entry inh inconclusive, MARV entry inh inconclusive, HCMV antiviral -92, HCV inh inconclusive, FMDV inh inconclusive
COc1ccc(/C=N/Nc2nc(N3CCCCC3)nc(N3CCCCC3)n2)cc1[N+](=O)[O-]	LASV entry inh inconclusive, MARV entry inh inconclusive, HCMV antiviral -74, HCV inh 3.5µM
CC(=Nc1ccccc1)C1=C(O)C(Cc2ccccc2)NC1=O (stereo not given)	HCMV antiviral -76
CC(C)C(=O)N1CCN(c2ccccc2NC(=O)c2cccc3ccccc23)CC1	LASV entry inh inconclusive, MARV entry inh inconclusive, HCMV antiviral -65, HCV inh inconclusive, FMDV inh inconclusive
CCCC1(CCC)NC(=O)N(CC(=O)Nc2ccccc2OC)C1=O	HCMV antiviral -108.7
